Hit rate of the full screen: of about 310,000 compounds, about 14,000 (4.5%) showed an effect of 50% or more. Effects have a minus sign here. This excerpt belongs to a sample that is enriched for strong results.
target: human ether-à-go-go-related gene (hERG) potassium channel (human, UniProt Q12809); assay: primary screen, population patch clamp on CHO cells stably expressing hERG; higher = less effect of the substance
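Note: peak tail current of the secondary pulse compared with the same well before compound.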

Chain of human ether-à-go-go-related gene (hERG) potassium channel (Q12809 whole entry, looked up): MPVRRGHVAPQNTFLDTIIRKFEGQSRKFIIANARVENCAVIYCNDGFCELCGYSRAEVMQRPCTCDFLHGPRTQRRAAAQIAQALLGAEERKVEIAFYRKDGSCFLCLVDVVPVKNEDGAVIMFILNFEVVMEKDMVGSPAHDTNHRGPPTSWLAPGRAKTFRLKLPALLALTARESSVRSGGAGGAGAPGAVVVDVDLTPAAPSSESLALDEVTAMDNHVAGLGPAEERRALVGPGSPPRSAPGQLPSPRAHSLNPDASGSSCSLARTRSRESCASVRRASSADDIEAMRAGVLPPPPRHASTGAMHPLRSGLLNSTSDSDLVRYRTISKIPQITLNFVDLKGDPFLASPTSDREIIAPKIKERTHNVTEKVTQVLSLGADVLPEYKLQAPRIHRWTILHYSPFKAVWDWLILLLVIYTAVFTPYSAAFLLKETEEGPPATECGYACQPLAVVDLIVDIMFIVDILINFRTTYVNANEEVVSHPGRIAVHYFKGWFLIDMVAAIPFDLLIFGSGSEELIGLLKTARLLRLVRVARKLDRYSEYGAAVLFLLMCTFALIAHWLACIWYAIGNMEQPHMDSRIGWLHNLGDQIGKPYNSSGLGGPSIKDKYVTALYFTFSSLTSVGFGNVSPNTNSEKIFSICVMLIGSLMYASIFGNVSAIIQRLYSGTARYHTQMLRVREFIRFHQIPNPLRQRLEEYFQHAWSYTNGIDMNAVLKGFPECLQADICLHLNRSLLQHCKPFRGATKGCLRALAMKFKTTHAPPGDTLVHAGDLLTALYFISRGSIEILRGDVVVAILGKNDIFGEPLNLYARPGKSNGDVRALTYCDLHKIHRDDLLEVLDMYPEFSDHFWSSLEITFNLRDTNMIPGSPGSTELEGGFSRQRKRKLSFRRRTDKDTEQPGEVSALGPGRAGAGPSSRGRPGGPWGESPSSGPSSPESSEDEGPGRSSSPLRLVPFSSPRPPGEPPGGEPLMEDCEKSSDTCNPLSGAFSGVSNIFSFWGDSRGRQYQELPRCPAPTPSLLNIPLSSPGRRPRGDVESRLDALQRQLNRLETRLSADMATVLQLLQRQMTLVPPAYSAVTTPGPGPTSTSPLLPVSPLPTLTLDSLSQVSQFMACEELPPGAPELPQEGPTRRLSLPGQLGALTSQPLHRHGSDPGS

Row | Compound | hERG current change (%, negative = inhibition) at 10uM
1 | NC(=S)N/N=C1\CC(c2ccc3c(c2)OCCO3)Oc2ccc(F)cc21 (stereo not drawn) | 12.9%
2 | NC(=O)CSC1=Nc2ccccc2C2=NC(c3ccccc3)C(=O)N12 (stereo not drawn) | 1.61%
3 | O=C(O)CCc1nn2c3ccccc3nc2n(Cc2ccccc2)c1=O | 36.2%
4 | COC(=O)c1ccc2c(=O)n(Cc3ccc4c(c3)OCO4)c(SCC(=O)N3CCCC3)nc2c1 | -52.4%
5 | CCn1cc(C(=O)Nc2ccc(C)cc2[N+](=O)[O-])c(C)n1 | 5.23%
6 | CCCCNC(=O)c1sc2nc(C)cc(COC)c2c1-n1cccc1 | -10.7%
7 | O=C(COc1ccc(S(=O)(=O)N2CCCCC2)cc1)NCc1cccnc1 | 3.06%
8 | CCOc1ccccc1N1CCN(C(=O)c2cc3c(C)cc(C)cc3[nH]2)CC1 | -4.74%
9 | O=C1CC(c2ccccc2)c2ccccc21 (stereo not drawn) | 8.78%
10 | COc1ccc(Cn2nnnc2C(c2ccc3ncccc3c2)N2CCN(C3CCCCC3)CC2)cc1 (stereo not drawn) | -82.8%
11 | Cc1ccc(S(=O)(=O)n2nc(OC(=O)c3ccccc3F)cc2N)cc1 | 9.49%
12 | CCOC(=O)N1CCC(NC(=O)CS(=O)(=O)Cc2nc(-c3ccc(OC)cc3)oc2C)CC1 | 13.3%
13 | Cc1ccc[n+](CC(=O)c2ccc(-c3ccccc3)cc2)c1.[Br-] | -52.4%
14 | NC(=O)COc1ccc(C(=O)NCC2(N3CCOCC3)CCCCC2)cc1 | 6.98%
15 | C=CCNC(=S)N1CCN(CCN=CC2=C(O)CC(c3cccs3)CC2=O)CC1 (stereo not drawn) | -49.1%
16 | COc1ccc2[nH]c(C)c(CCNC(=S)Nc3cccc(C)c3C)c2c1 | 15.9%
17 | CS(=O)(=O)O.Cc1cccc(/C=C2/C(=O)/C(=C/c3ccccc3C)C3CCC2N3C)c1 (stereo not drawn) | 6.11%
18 | CCCCOC(=O)NC1(C)CCS(=O)(=O)C1 (stereo not drawn) | 27.1%
19 | COc1ccc(C(=O)NCc2nnc(SCC(=O)NO)n2Cc2ccccc2)cc1 | -5.01%
20 | COCCN(Cc1nc(-c2ccc(-c3ccccc3)cc2)oc1C)C(C)C | -71.4%
21 | Nc1nc(SCC(=O)Nc2ccccc2)nc2nc3c(cc12)CCCC3 | -1.5%
22 | O=C(c1cccc(N2C(=O)c3ccccc3C2=O)c1)N1CCCCCC1 | 2.21%
23 | O=[N+]([O-])c1cccc(S(=O)(=O)N2CCN(c3ccccn3)CC2)c1 | 4.57%

Row | Compound | hERG current change (%, negative = inhibition) at 10uM
24 | OC(CNCc1ccc2c(c1)OCO2)COc1ccc(F)cc1 (stereo not drawn) | -55.7%
25 | S=C1NC(c2ccccc2)=NCN1c1ccc(Br)cc1 | -12.9%
26 | O=C(NCCNc1ccnc2cc(Cl)ccc12)c1ccccc1F | -66.4%
27 | c1ccc(OCCCc2nc(-c3ccccn3)no2)cc1 | -0.0161%
28 | Cc1cc(C)c(OCC(=O)Nc2cccc(O)c2)cc1C | 10.9%
29 | Cc1ccc(S(=O)(=O)C(CCC(=O)c2ccc(Cl)cc2)C(N)=O)cc1 (stereo not drawn) | -28.9%
30 | COc1ccc(-c2noc(CN(C)S(=O)(=O)c3ccc(Cl)cc3)n2)cc1OC | -9.85%
31 | CCOc1ccc(CC(=O)NCC2(N3CCCCC3)CCCCC2)cc1 | -17%
32 | OC(COc1ccc(Cl)cc1)CN1CCN(c2ccccn2)CC1 (stereo not drawn) | -68%
33 | O=C(Cn1cc2c(n1)CCCCC2)NCc1ccccn1 | -2.69%
34 | COc1ccc([N+](=O)[O-])cc1Nc1c2ccccc2nc2ccccc12 | 9.54%
35 | COC(=O)C(NC(=O)c1ccccc1Cl)(Nc1ncc(S(=O)(=O)c2ccc([N+](=O)[O-])cc2)s1)C(F)(F)F (stereo not drawn) | -32.8%
36 | CC(CCc1ccccc1)N1CCN(Cc2ccccc2)CC1 (stereo not drawn) | -75.2%
37 | O=c1c(-c2nnc(SCc3ccc(Cl)cc3)o2)cccn1Cc1ccccc1 | -46.2%
38 | COc1ccc(CNC(=O)Nc2ccc3c(c2)N(C)C(=O)CS3)cc1 | -0.138%
39 | CCOC(=O)c1c(NC(=O)c2cccc(N3C(=O)CCC3=O)c2)sc(C)c1C | 5.4%
40 | N#Cc1ccc(-c2ccc(Cl)cc2)nc1SCC(=O)c1cccc(Cl)c1 | 28.9%
41 | Cc1ccnc2nc(C(=O)OCC(=O)NC3CCCC(C)C3C)nn12 (stereo not drawn) | -10.4%
42 | CN(C)c1ccc(/C=N/NC(=O)c2cccc(N3CCCC3=O)c2)cc1 | 12.7%
43 | CCCCn1c(NCc2cccs2)nc2ccccc21 | -55.9%
44 | Cc1ccc(-c2cnn(-c3cccc(C(F)(F)F)c3)c2N)cc1 | -3.62%
45 | COc1cccc(NC(=O)C2CCN(S(C)(=O)=O)CC2)c1 | -7.92%

From paper PMC4336329 (PLoS ONE, 2015)
